Luciferase inh: Firefly luciferase inhibition profiling of diverse chemical library using quantitative high-throughput screening. purified P. pyralis luciferase, luminescence, biochemical. Potency, µM (highest dose often 115 µM), actives largely listed as inhibitors. 2.5% of 76,000 active. AID 1347043, 2019; also: nearly all actives have a fitted effect of over 65% in size
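Cell-free enzyme assay, 10nM P. pyralis luciferase, luciferin and ATP each at 10uM. Inhibition profiled over a 6-point titration, read as luminescence.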
NPR1 antag: Natriuretic polypeptide receptor (hNpr1) antagonism - Primary qHTS | Atrial natriuretic peptide receptor 1 (Homo sapiens), P16066 | HEK293 hNpr1 GloSensor cGMP, ANP-stimulated luminescence | Potency, µM (series often up to 46.3 µM), for the others: top-dose activity change, negative = inhibition, most hits filed as inhibitors | 1.6% of 76,000 active; calls by dose curve; also: nearly all actives have a fitted effect of over 60% in size
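Compound pre-incubated 30 min at room temperature on GloSensor-loaded HEK293 cells stably carrying hNpr1 and the pGS-40F cGMP biosensor. Stimulation uses hNppA at 0.1 nM final; luminescence is taken at baseline and 20 min post-agonist.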
GPT2 inh: Primary qHTS assay for inhibitors of Glutamate pyruvate transaminase 2 (GPT2). Alanine aminotransferase 2 (Homo sapiens), Q8TD30. Recombinant GPT2, coupled pyruvate oxidase/HRP Amplex Red fluorescence. Potency, µM (series often up to 57.7 µM), for inactives: at the top dose activity change, negative = inhibition, usual class: inhibitors. 0.25% of 100,000 active. AID 1671188, 2021; also: nearly all actives have a fitted effect of over 60% in size
Target sequence (Q8TD30 whole entry, looked up): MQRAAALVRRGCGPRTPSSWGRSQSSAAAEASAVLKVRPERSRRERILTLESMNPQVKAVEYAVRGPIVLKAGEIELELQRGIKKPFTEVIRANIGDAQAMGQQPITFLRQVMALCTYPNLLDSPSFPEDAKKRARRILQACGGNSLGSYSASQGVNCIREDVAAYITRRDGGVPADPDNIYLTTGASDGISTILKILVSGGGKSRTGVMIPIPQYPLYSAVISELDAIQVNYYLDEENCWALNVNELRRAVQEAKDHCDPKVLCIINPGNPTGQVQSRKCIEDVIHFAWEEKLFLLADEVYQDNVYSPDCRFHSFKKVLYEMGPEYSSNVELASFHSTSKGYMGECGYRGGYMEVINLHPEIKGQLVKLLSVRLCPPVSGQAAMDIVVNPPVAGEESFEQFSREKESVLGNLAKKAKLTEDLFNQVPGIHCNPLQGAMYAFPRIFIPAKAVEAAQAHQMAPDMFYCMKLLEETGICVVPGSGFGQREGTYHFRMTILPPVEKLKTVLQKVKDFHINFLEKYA
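Fluorescence read-out: pyruvate from GPT2 turnover coupled to pyruvate oxidase, HRP and Amplex Red (0.2mM ThPP, 0.2U/mL PO and HRP, 50uM Amplex final). Substrates 250uM a-KG, 2mM L-alanine; enzyme 10ng/uL; 30 min RT.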
3T3 cytotox: Cytotoxic Profiling in NIH 3T3 Cell Line of Diverse Libraries Using Quantitative High-Throughput Screening; AID 1345082, 2018; NIH 3T3 viability, CellTiter-Glo ATP luminescence, 48-72 h; 4.3% of 94,000 active; Potency, µM (series often up to 96.7 µM), without a hit: at the top dose activity change, negative = cytotoxicity, most hits filed as inhibitors; also: nearly all actives have a fitted effect of over 55% in size
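Viability of NIH 3T3 cells after 48 or 72 hr compound treatment at 37 °C was assessed by CellTiter-Glo, with luminescence imaged following a 10 min room-temperature step.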
HEK cytotox: Cytotoxic Profiling in HEK 293 Cell Line of Diverse Libraries Using Quantitative High-Throughput Screening. HEK 293 viability, ATP luminescence (CellTiter-Glo), 48-72 h. Potency, µM (series often up to 115 µM), for inactives: at the highest dose activity change, negative = cytotoxicity, hits mostly inhibitors. 6.6% of 94,000 active. AID 1345083, 2018; also: nearly all actives have a fitted effect of over 60% in size
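ATP-coupled CellTiter-Glo luminescence served as viability read-out, recorded 10 min after reagent addition at room temperature. HEK 293 cells, 250 cells/well, had been incubated with pintool-transferred compound for 48 or 72 hr at 37 degree Celsius.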
* = called active by the depositor; i = inactive; u = inconclusive; x = not tested or not shown; ! = not confirmed by another sample; [ ] = dose if it differs, or a comment. Most compounds without a hit are left out; they make up all but 10% or so of the library. Unless noted, calls follow the shape of the dose curve; as a rule, active = well fitted curve in the direction sought with a large enough effect; inconclusive = small, poorly fitted or top-dose-only effect, or another doubt; inactive = no such curve, though single readings can be large; an effect the other way counts as inactive or inconclusive. % is scaled to controls: 0 for no effect and ±100 for the full control effect; potency is read from the fitted curve at half-maximal effect.

SMILES	Luciferase inh	NPR1 antag	GPT2 inh	3T3 cytotox	HEK cytotox
CC(=O)c1ccc(NC(=O)O[C@@H]2CO[C@H]3[C@@H]2OC[C@@H]3NC(=O)Nc2ccc(Oc3ccccc3)cc2)cc1	i	u	0%	u	32µM*
O=C(Nc1ccc(Cl)cc1Cl)c1cccn2cncc12	45µM*	-19%[70.6 µM]	i	u	u
COc1ccccc1Cn1c(=O)c(C(=O)N2CCN(C(=O)c3ccc(C)cc3)CC2)nc2cccnc21	x	x	i	u	-15%
COCCNC(=O)[C@@H]1Cc2cn(Cc3cccnc3)c3cccc(c23)[C@H](CC(C)C)N1	i	-3%[70.6 µM]	u	u	45µM*
Cc1cccc(NC(=O)c2ccc3c(c2)N(C)C2CCCCCN2C3=O)c1 (centres undefined)	35µM*	-1%	i	u	u
O=C(c1cccc(Cl)c1)N1CCC2(C1)C(=O)N(CCc1ccccc1)c1ccccc12 (centres undefined)	i	u	u	40µM*!	28µM*
Cc1ccc(-c2c(C(=O)NCCc3ccc(Cl)cc3)nc3sccn23)cc1	x	x	1%	u	35µM*
Cc1nn(-c2ccc(C(F)(F)F)cc2)c(C)c1[C@@H]1C=C[C@@H](NC(=O)c2cccnc2)C1	u	-26%[70.6 µM]	-9%[88.5 µM]	28µM*	u
CCOC(=O)CN1C(=O)CCN(C(=O)CC(C)(C)C)CC(OC)c2ccccc21 (centres undefined)	x	x	i	u	-18%[57.5 µM]
CCCc1sc(NC(=O)CC[C@H]2NC(=O)c3ccccc3NC2=O)nc1C(=O)OC	i	-14%	i	u	u
CC(C)C[C@@H]1N[C@H](C(=O)O)Cc2cn(Cc3ccncc3)c3cccc1c23	i	5%	-30%	-17%	-28%
CCC(C)NC(=O)N1CC(Oc2ccccc2-c2nc(-c3ccccc3)no2)C1 (centres undefined)	u	-4%	-13%	35µM*	u
COc1ccccc1Nc1ccnc(N2CCC[C@H]2C(=O)NCc2ccc(C(F)(F)F)cc2)n1	x	x	-22%	u	u
COc1cccc(CC2(CO)CCCN(c3nnnn3-c3ccccc3)C2)c1 (centres undefined)	i	-7%	-5%	u	u
Cn1nc(C2CCCN(C(=O)NCc3ccccc3)C2)n(C2CCCC2)c1=O (centres undefined)	x	x	u	-33%	-12%
COc1ccc(Nc2ccc3nnc(-c4ccccn4)n3n2)cc1	i	-23%[70.6 µM]	-8%[88.5 µM]	u	71µM*
O=C(NC1CCN(C(=O)c2ccc(-c3cccs3)cc2)CC1)c1ccc(Cl)nc1	x	x	-3%	u	u
Cc1ccc(NC(=O)N2CCC(CCNC(=O)c3n[nH]c4ccccc34)CC2)cc1F	u	-16%	i	u	79µM*
O=C(NCc1ccc(F)cc1)c1nc2sccn2c1-c1ccc(C(F)(F)F)cc1	x	x	i	14µM*	u
Cc1ccc(CN(C(=O)c2ccco2)c2ccc(CC(=O)NCc3ccccc3)cc2)cc1	i	-18%	0%	u	35µM*
CSc1ccc(-c2cccc(CN3CCC(N[S+](=O)([O-])c4c(C)noc4C)CC3)c2)cc1	x	x	x	14µM*	u
COc1ccc(-c2cc(N3CCN(C(=O)c4ccc(OC)c(F)c4)CC3)n[nH]2)cc1	i	-21%	i	u	u
O=C1Cc2c(-c3ccccc3Oc3ccccc3)n[nH]c2CN1Cc1ccccn1	i	-5%[70.6 µM]	-11%[88.5 µM]	u	u
CC(=O)Nc1ccc(S(=O)(=O)N[C@H]2C[C@@H](c3nc(-c4ccccc4)no3)N(C)C2)cc1	u	u	i	u	40µM*
O=C(COc1ccccc1)N1CCNc2cnc(Nc3cccc(F)c3)nc2C1	i	-8%[70.6 µM]	i	u	u
SMILES	Luciferase inh	NPR1 antag	GPT2 inh	3T3 cytotox	HEK cytotox
Cc1cccc(CN2CCCC3(CCN(C(=O)CCc4ccccc4C)C3)C2)c1 (centres undefined)	i	2%	-3%	u	89µM*
O=C(CNC(=O)c1ccc(-c2cnc3ccccc3c2)cc1)NCCCc1ccccc1	x	x	i	-35%	u
O=C(NCC(F)(F)F)c1cc(C2CC2)nc2onc(C3CCNC3)c12 (centres undefined)	x	x	i	-14%	-21%
CC(C)CCN1CCCC2(CC(Cc3ccccc3)=NO2)C1 (centres undefined)	i	9%[70.6 µM]	-2%[88.5 µM]	-20%[138 µM]	100µM*
O=C(O)CCn1ncc2cc(OCC3CCN(C(=O)Oc4ccccc4)CC3)ccc21	i	x	1%[88.5 µM]	28µM*	-3%[172 µM]
Cc1ccc(NC(=O)N2C[C@@H](F)C[C@H]2C(=O)N2CCc3ccccc3C2)cc1Cl	i	-13%	i	u	28µM*
COc1ccc(CN2CCOC[C@H]2c2ncc(-c3cccc(F)c3)[nH]2)cc1	i	-22%[70.6 µM]	i	u	u
O=C(c1cc(-c2ccccc2)n[nH]1)N1CCc2c(nc(-c3ccccc3)[nH]c2=O)C1	u	-5%	-3%	u	u
COc1ccc2nc([C@H]3CCN(Cc4ccc(F)cc4)C3)[nH]c2c1	50µM*	-15%[70.6 µM]	i	112µM*	79µM*
Cc1cc(C)cc(-c2ccc(CN3CCCC(N[S+](C)(=O)[O-])C3)cc2)c1 (centres undefined)	x	x	u	u	40µM*
COc1cccc(Nc2ccnc(-c3nnc(C)n3C3CCCCC3)c2)c1	i	-25%[70.6 µM]	-6%[88.5 µM]	89µM*	71µM*
O=C(Nc1cccc(F)c1)N1Cc2[nH]cnc2C[C@H]1c1nc(-c2ccccc2)no1	i	-19%[70.6 µM]	u	u	71µM*
CCOc1ccc(C(=O)NC2CCN(c3cc(-c4ccc(F)cc4)[nH]n3)CC2)cc1OCC	i	3%	i	u	40µM*
Cc1ccc(S(=O)(=O)Nc2ccc3c(c2)CN(CCc2ccc(F)cc2)C(=O)C(C)O3)cc1F (centres undefined)	i	-18%	i	u	u
Cc1cc(C)cc(-c2ccc(CN)cc2)c1	x	x	i	u	28µM*
CC(C)(O)CC(CO)NC(=O)CC(O)CC(=O)Cc1ccccc1 (centres undefined)	x	x	-2%[27.3 µM]	x	x
CC1Oc2ccc(NC(=O)Cc3ccccc3)cc2CN(Cc2ccc(F)cc2)C1=O (centres undefined)	i	u	u	u	45µM*
C=CCNC(=O)CCc1c(C)nn(-c2ccc(F)cc2)c1Oc1ccccc1	i	-26%	-1%	u	u
CCC(=O)N(C1CCOCC1)C1CCN(Cc2ccc(C)cc2)CC1	i	0%	i	-6%	4%
